TIM10 inh = growth inhibitors of isogenic TIM10 control yeast, primary screen, counter-screen for tim10-1 yeast inhibitor project, luminescence, uHTS. S. cerevisiae TIM10 strain growth, BacTiter-Glo luminescence, 24 h. inhibition, % at 10 µM. actives 1.4% (n = 330,000);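 active = inhibition of 40% or more at the single tested concentration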;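 also: wild-type TIM10 isogenic control strain grown at permissive 25 °C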
tim23-1 inh = growth inhibitors of tim23-1 mutant yeast, primary screen, luminescence, uHTS; S. cerevisiae tim23-1 growth, BacTiter-Glo luminescence, 24 h; inhibition, % at 20 µM; actives 1.3% (n = 330,000); AID 463212, 2010;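 active = growth inhibition of the mutant yeast at or above 50%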;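 also: temperature-sensitive mutant grown at 25 °C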
tim10-1 inh = growth inhibitors of tim10-1 mutant yeast, primary screen, luminescence, uHTS; S. cerevisiae tim10-1 ts strain growth, BacTiter-Glo, 24 h; inhibition, % at 20 µM; actives 2.2% (n = 330,000); AID 463190, 2010;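 active = inhibition of at least 40%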;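 also: mutant grown at 25 °C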
Beta2AR agonist = beta2AR agonists driving receptor internalization, primary screen, cell-based, FAP fluorogen, flow cytometry; Am2.2-beta2AR cells; response, % (no concentration beside the values); actives 0.43% (n = 340,000); AID 504454, 2011;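 active = response above a set limit, near 3 SD of response in nonfluorescent compounds, cut at about 42% in these data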
Target sequence (P07550 whole entry, looked up): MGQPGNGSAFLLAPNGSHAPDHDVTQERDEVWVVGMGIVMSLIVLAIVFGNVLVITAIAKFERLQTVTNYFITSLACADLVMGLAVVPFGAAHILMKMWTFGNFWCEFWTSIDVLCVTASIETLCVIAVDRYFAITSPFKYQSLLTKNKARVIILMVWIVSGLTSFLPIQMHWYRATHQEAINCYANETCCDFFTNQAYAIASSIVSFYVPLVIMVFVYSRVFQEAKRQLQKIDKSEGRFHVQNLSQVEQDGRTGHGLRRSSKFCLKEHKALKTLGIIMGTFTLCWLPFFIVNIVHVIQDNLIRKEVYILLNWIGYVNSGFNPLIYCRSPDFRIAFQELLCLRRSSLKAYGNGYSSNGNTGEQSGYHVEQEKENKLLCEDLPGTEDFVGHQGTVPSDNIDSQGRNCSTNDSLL
PfHsp90 set2 = growth inhibition of PfHsp90-expressing yeast, primary screen, antimalarial PfHsp90 inhibitor project, S. cerevisiae, BacTiter-Glo luminescence, single point, set 2; inhibition, % at 9.4 µM; BacTiter-Glo ATP, 48 h; yeast lacking PDR1 and PDR3 efflux regulators; actives 0.32% (n = 310,000);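 active = every replicate shows inhibition above about 80%, whatever the replicate mean, limit read from the data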
tim10-1 confirm = growth inhibitors of tim10-1 mutant yeast, confirmation, single concentration, luminescence, S. cerevisiae | actives 56% (n = 7,400) | shares compounds with tim10-1 inh | S. cerevisiae tim10-1 ts strain growth, BacTiter-Glo, 24 h | inhibition, % at 20 µM;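 active = inhibition of yeast growth at or above a set limit in either of two repeat tests at 20 µM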;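 also: tim10-1 mutant grown at permissive 25 °C to find synthetic lethal compounds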
Of the large screens only hits and unclear results are named; the others gave an inactive call (follow-up assays come after a bar, where shown). Hits are enriched below; roughly 3.8% of the tested compounds scored in any of these assays.

O=C(O)C(c1ccccc1)C1(O)CC2CCC1C2 (stereo not given)	none (no result: TIM10 inh, tim23-1 inh, tim10-1 inh)
COc1ccc(Cl)cc1NC(=O)COC(=O)C1COc2ccccc2O1 (stereo not given)	none
O=C(Nc1nonc1NC(=O)c1cccs1)c1cccs1	none
Cc1coc2c1C(=O)C(=O)c1c-2ccc2c(C)cccc12	tim10-1 inh 51 | tim10-1 confirm inactive
CCOC(=O)/C(=N/Nc1ccc(C)cc1)S(=O)(=O)c1ccc(Cl)cc1	none
Cc1ccc(C2CC2C(=O)NNC(=S)Nc2cccc(C)c2)cc1 (stereo not given)	tim10-1 inh 49 (no result: PfHsp90 set2) | tim10-1 confirm inactive
O=C(c1ccc(S(=O)(=O)Cc2ccccc2Cl)c([N+](=O)[O-])c1)N1CCN(c2ccccn2)CC1	tim10-1 inh 52 | tim10-1 confirm 39
COC(=O)N1C(=O)[C@@](c2ccccc2)(C2CCCCC2)N1C(=O)OC	tim10-1 inh 50 | tim10-1 confirm 45
Cc1cccc(NS(=O)(=O)c2ccc(C(=O)N3CC(C)OC(C)C3)cc2)c1C (stereo not given)	none
CCc1ccc(CN(C)C(=O)c2cc(COc3cccc4cnccc34)on2)cc1	tim10-1 inh 44 | tim10-1 confirm inactive
O=C(c1cccc(F)c1)N1CCN(c2cccc(C(F)(F)F)c2)CC1	none
CCOc1cccc(-c2c(C(=O)N/N=C/c3ccc(C)o3)nnn2-c2nonc2N)c1	none
CCOC(=O)CSc1cc(-c2ccccc2)nc2ncnn12	tim10-1 inh 43.7 | tim10-1 confirm 34.5
CCCN(CC(=O)Nc1ccccc1C)C(=O)CCl	tim10-1 inh 41 | tim10-1 confirm inactive
CCC(Oc1ccccc1)C(=O)Nc1ncc([N+](=O)[O-])s1 (stereo not given)	tim10-1 inh 42 | tim10-1 confirm 55
O=C(c1ccco1)N1CCN(C(=O)c2ccc(-c3cccc(C(F)(F)F)c3)o2)CC1	none
CCn1c(=N)n(CCOc2ccc(OC)cc2)c2ccccc21	none
C[C@@H]1C(c2cccc(Cl)c2)=NN(c2ccccc2)[C@H]1C(=O)N1CCOC1=O	none
N#CCC(=O)N/N=C/c1ccc(Cl)cc1	none
COc1ccc(CN2C(=O)c3c(c(C)n(C)c3C)C2C(=O)NC2CCC(C)CC2)cc1 (stereo not given)	tim10-1 inh 42.3 (no result: PfHsp90 set2) | tim10-1 confirm inactive
c1ccc(-c2nc(N3CCCCCC3)c3ccccc3n2)nc1	none (no result: PfHsp90 set2)
CC(=O)Nc1ccc(NC(=O)c2cccc(-c3cc4ccccc4oc3=O)c2)cc1	none
Nc1c(C(=O)O)sc2nc(-c3ccccc3)c3c(c12)CCCC3	none
COC(=O)c1cc(CNC(=O)c2ccc(N3CCCC3)c([N+](=O)[O-])c2)ccc1OC	none
Cc1nc2scc(-c3ccc(C(C)(C)C)cc3)c2c(=O)n1N	none
O=C(CN(Cc1ccc(Br)cc1)S(=O)(=O)c1ccccc1)NCc1cccnc1	none
Cc1cc(=O)oc2c(C(=O)/C=C/c3ccccc3)c(O)ccc12	none
Cc1ccn2c(NC3CCCC3)c(-c3cccs3)nc2c1	tim10-1 inh 46 | tim10-1 confirm 31
Cc1onc(-c2ccccc2Cl)c1C(=O)Nc1ccc(Br)cc1	none
CC(=O)c1cccc(NC(=O)C(OC(=O)c2cccs2)c2ccccc2)c1 (stereo not given)	none
CCOc1ccc(C(=O)NCC(=O)NNC(=O)CN(C)S(=O)(=O)c2ccc(Cl)cc2)cc1OCC	none (no result: TIM10 inh, tim23-1 inh, tim10-1 inh)
Cc1ccc(-c2nc(CS(=O)(=O)CC(=O)NC3CCCCCC3)c(C)o2)cc1	none
COc1ccc(C(=O)N/C(=C\c2ccco2)C(=O)OCc2ccco2)cc1	none
CC1C(=O)NN=C1C(=O)N/N=C\C(Br)=C\c1ccccc1 (stereo not given)	none
CCCC[C@@H](CNC)NC[C@H](Cc1ccc(O)cc1)NCCc1ccc(OCC)cc1	none
Cc1ccc(CSCCNC(=O)CSCc2ccc([N+](=O)[O-])cc2)cc1	tim10-1 inh 42 (no result: PfHsp90 set2) | tim10-1 confirm inactive
COc1ccc(Nc2nc(-c3cccs3)nc3ccccc23)cc1S(=O)(=O)N1CCOCC1	none
Oc1c(Cl)cc(Cl)c2c1NCCC2	tim10-1 inh 50 | tim10-1 confirm inactive
Cc1cccc(OCC(=O)Nc2ccccc2N2CCN(C(=O)C(C)C)CC2)c1C	tim10-1 inh 48.2 (no result: PfHsp90 set2) | tim10-1 confirm 29.9
CC(=O)N(c1ccccc1)C1CC(C)N(C(=O)c2ccccc2)c2ccccc21 (stereo not given)	tim10-1 inh 42.1 | tim10-1 confirm inactive
CNc1ccccc1C(C)(C)c1cc(-c2cccc([N+](=O)[O-])c2)no1	tim10-1 inh 42.6 | tim10-1 confirm 33.4
Nc1ccccc1-c1nnc(-c2ccc(-c3ccccc3)cc2)o1	tim10-1 inh 47 (no result: PfHsp90 set2) | tim10-1 confirm inactive
O=Nc1c(O)n(Cc2ccc(Cl)cc2)c2ccccc12	none
O=C(O)c1ccc(Nc2nc(-c3ccccc3)nc3ccccc23)cc1	tim10-1 inh 53 | tim10-1 confirm inactive
O=C(c1csc2c1CCCC2)N1CCN(c2cccc(C(F)(F)F)c2)CC1	tim10-1 inh 56 (no result: PfHsp90 set2) | tim10-1 confirm 33
c1csc(-c2nc3ccccn3c2NC2CCCCC2)c1	tim10-1 inh 48 | tim10-1 confirm 33
COc1ccc(Nc2ncnc3scc(-c4ccc(OC)cc4)c23)cc1	tim10-1 inh 49 | tim10-1 confirm 36
COc1ccc2cc(/C=C3\SC(=S)NC3=O)c(N3CCOCC3)nc2c1	tim10-1 inh 42.0 | tim10-1 confirm 39.2
Cc1cccc(CS(=O)(=O)c2ncc(Cl)c(C(=O)NCc3ccccc3)n2)c1	tim10-1 inh 44.0 | tim10-1 confirm inactive
O=C(CSc1nc2ccccc2s1)NCc1cc([N+](=O)[O-])ccc1O	none
CCCN(CC(=O)Nc1ccccc1C)C(=O)COc1c(C)cccc1C	none
COCCN1CCN(C(=O)c2cc(COc3ccc(F)c(F)c3)on2)CC1	none
COc1ccccc1N=Cc1nc(-c2ccccc2)oc1OC(C)=O	tim10-1 inh 52 | tim10-1 confirm inactive
N/C(=N\OC(=O)COc1ccccc1)c1cccnc1	none
NNC(=O)c1ccc(COc2ccc3ccccc3c2)o1	tim10-1 inh 41.9 | tim10-1 confirm inactive
Nc1nnc(-c2ccccc2)c(-c2ccccc2)n1	tim10-1 inh 40.6 | tim10-1 confirm inactive
C/C(=N\O)c1cc(Cl)cc(Cl)c1O	tim10-1 inh 48 | tim10-1 confirm 43
O=C(Oc1c(CN2CCOCC2)cc(Cl)c2cccnc12)c1ccc(F)cc1	none (no result: PfHsp90 set2)
O=C(CN(Cc1ccco1)C(=O)CCC(=O)Nc1ccccn1)NCc1ccccc1	none

Screens: PubChem BioAssay, several laboratories
